Each structure is given as a SMILES string. Where “and” joins values, the source holds several entries; their conditions need not be identical. Identical values can stand only once. The source holds several records for some structures; these can differ, active in one and inactive in another. Calls of active or inactive are those of the source. The calls were made as follows: active = hit-call score of the fitted dose curve at least 0.9, where 1 is the maximum; inactive = score below 0.9.

In general, AC50 refers to the midpoint of the concentration-response curve, whichever way the signal moves.

A short description of this test: BSK_CASM3C_Proliferation: Cell Proliferation Assessment in the BioMAP Diversity Plus: CASM3C Assay (AID 2283047).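 Also: sulforhodamine B total protein stain as relative cell number at 560 nm; sub-confluent cells exposed 48 h before staining; fitted both ways against DMSO so gain or loss of cell number.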 The conditions noted are these: primary human coronary artery smooth muscle cells.
As to `O=C(O)C(F)(F)C(F)(F)C(F)(F)C(F)(F)C(F)(F)C(F)(F)C(F)(F)F`, the AC50 is 16.6 µM (active) and the outcome was inactive.

Take `COP(=O)(OC)OC=C(Cl)Cl`: the AC50 was 8.32 µM (active).

For `COP(=S)(OC)Oc1ccc([N+](=O)[O-])cc1`, the outcome was inactive.

Take `O=C(NC(=O)c1c(F)cccc1F)Nc1ccc(OC(F)(F)C(F)OC(F)(F)F)c(Cl)c1` (stereo not drawn): the result was inactive.

Turning to `CCc1ccc(C(=O)NN(C(=O)c2cc(C)cc(C)c2)C(C)(C)C)cc1`, the AC50 was 22.9 µM (active).

For `COC(=O)c1ccccc1S(=O)(=O)NC(=O)N(C)c1nc(C)nc(OC)n1`, the result was inactive.

As to `COC(=O)c1ccccc1CS(=O)(=O)NC(=O)Nc1nc(OC)cc(OC)n1`, the outcome was inactive.

With `O=C(O)CCCOc1ccc(Cl)cc1Cl`, the result was inactive.

Consider `O=[N+]([O-])/N=C1\NCCN1Cc1ccc(Cl)nc1`, for which the result was inactive.

Take `Cc1[nH]c(=O)n(C(C)(C)C)c(=O)c1Cl`: the result was inactive.

Consider `CC(C)(C)C(O)C(Oc1ccc(Cl)cc1)n1cncn1` (stereo not drawn), for which the outcome was inactive.

As for `CCOCN(C(=O)CCl)c1c(C)cccc1CC`, the AC50 is 30 µM (active).

`[2H]C1([2H])[n+]2ccccc2-c2cccc[n+]2C1([2H])[2H]`: the AC50 was 10.6 µM (active).

Take `CCOc1nc(NC)nc(NC(=O)NS(=O)(=O)c2ccccc2C(=O)OC)n1`: the outcome was inactive.

On to `Cc1cc(C)nc(NC(=O)NS(=O)(=O)c2ccccc2C(=O)OC2COC2)n1`, for which the result was inactive.

Regarding `COc1nn(CSP(=S)(OC)OC)c(=O)s1`, the result was inactive.

In the case of `Oc1ccc(Cl)cc1Cc1ccccc1`, the AC50 is 32.2 µM (active) [middle of 7 runs].

As to `CCOC1Oc2ccc(OS(C)(=O)=O)cc2C1(C)C` (stereo not drawn), the outcome was inactive.

Consider `ClC1C(Cl)C(Cl)C(Cl)C(Cl)C1Cl` (stereo not drawn), for which the AC50 is 20 µM (active) and 29.6 µM (active); the result was inactive.

`N#CN`: the result was inactive.

Turning to `CC1(c2ccc(Oc3ccccc3)cc2)OC(=O)N(Nc2ccccc2)C1=O` (stereo not drawn), the AC50 was 13.7 µM (active).

As to `CCCN(CCC)c1c([N+](=O)[O-])cc(C(F)(F)F)cc1[N+](=O)[O-]`, the outcome was inactive.

For `COc1cc(OC)nc(NC(=O)NS(=O)(=O)c2cc(NC=O)ccc2C(=O)N(C)C)n1`, the outcome was inactive.

For the compound `O=S(=O)(O)C(F)(F)C(F)(F)C(F)(F)C(F)(F)C(F)(F)C(F)(F)C(F)(F)C(F)(F)F`, the result was inactive.

As to `N#Cc1c(Cl)c(Cl)c(Cl)c(C#N)c1Cl`, the AC50 was 0.148 µM (active).

Regarding `O=[N+]([O-])c1c(Cl)c(Cl)c(Cl)c(Cl)c1Cl`, the result was inactive.

For the origin of these results see PubChem BioAssay (EPA / NIEHS).
